Test results: PubChem BioAssay (EPA / NIEHS)
Records with an inconclusive call do not appear. Activity calls are given as the source filed them. How the source made its calls: active means hit-call score of the fitted dose curve at least 0.9, where 1 is the maximum; inconclusive means response in the unintended direction; inactive means score below 0.9.

Test: CCTE_Harrill_HTTr_CellCount_MCF7: CCTE's Cell Proliferation Assessment for the High-Throughput Transcriptomics (HTTr) Platform, Harrill Lab (AID 2284012);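 further: cells exposed to compound for six hours; intended direction is loss of nuclei count meaning fewer cells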
In short: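 Cell count served as viability reporter: loss of Hoechst-stained nuclei, counted by high content imaging, marks decreased growth or survival. Exposure was 6 h in MCF-7 cells across eight concentrations, with DMSO as baseline.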

outcome, inactive:
CCCCCCCCCC(=O)O
C[C@]12CC[C@@H]3c4ccc(O)cc4CC[C@H]3[C@@H]1CCC2=O
O=C(OCCCCCCOC(=O)c1ccccc1)c1ccccc1
OCCO
Cc1cc(F)ccc1-c1cc(N2CC[C@@H](O)[C@H]2CO)ncc1N(C)C(=O)C(C)(C)c1cc(C(F)(F)F)cc(C(F)(F)F)c1
COc1ccc2cc(S(=O)(=O)N[C@H](CC(=O)N[C@H](Cc3ccc(CN4[C@H](C)CCC[C@@H]4C)cc3)C(=O)N(C)C(C)C)c3ccc4c(c3)OCO4)ccc2c1
Cc1cccc2ccccc12
Cc1ncc(CO)c(CO)c1O
CCCCCCCCCCCO
O=C1CCC(C2CCCCC2)CC1
CCCCOC(=O)CC(CC(=O)OCCCC)(OC(C)=O)C(=O)OCCCC
CCCCCCCCCCCC[N+](C)(C)C
Cc1oc2c(NC(=O)c3c(Cl)cccc3Cl)cccc2c1C(C)(C)O
O=C1c2ccccc2C(=O)N1CCc1noc(-c2ccc(CN3CCCCCC3)s2)n1
CCCCCc1ccc(N)cc1
O=c1ccc2ccccc2o1
Cc1occc1C(=O)Nc1ccc(C(=O)N2CCC(F)(F)/C(=C\C(=O)N3CCC(N4CCCCC4)CC3)c3ccccc32)cc1
O=C(O)c1ccccc1C(=O)OCc1ccccc1
O=c1c(-c2ccc(O)cc2)coc2cc(O)cc(O)c12
CCCOC(=O)c1cc(O)c(O)c(O)c1
Cc1ccc(C(C)C)cc1
Oc1ccccc1
Cc1ccc2oc(CN(Cc3ccccc3)C(=O)Nc3c(F)cc(F)cc3F)c(-c3ccc(Cl)cc3)c2c1
